test: basal MM1S mitochondrial membrane potential changes, profiling panel, cell-based, JC-1 fluorescence, 24 h, 100 nL compound (AID 1170); conditions: higher = more signal; note: test concentration not given here

Row | SMILES | z-score
1 | CC(C)=CCCC(C)=CC(O)C1C=CC2C(=O)N(c3ccccc3)C(=O)C2N1Nc1ccccc1F (configuration not stated) | -0.426
2 | C=CCC(OC(C)=O)[C@@H]1[C@@H](N(Cc2ccc(-c3cccc(C(F)(F)F)c3)o2)C(=O)Cc2ccc(OC)cc2)c2cc(OCCCO)ccc2N1C(=O)Cc1ccc2ccccc2c1 (some centres not stated) | 0.296
3 | NC(=O)NCC#Cc1ccc2c(c1)[C@]1(C(=O)N2)[C@H](C(=O)N2CCN(c3ncccn3)CC2)[C@H]2C(=O)O[C@H](c3ccccc3)[C@H](c3ccccc3)N2[C@@H]1c1ccc(OCCO)cc1 | -0.445
4 | COCCOC(=O)N1C(=O)[C@@]2(c3cc(C#CC4=CCCCC4)ccc31)[C@H](c1ccc(O)cc1)N1[C@H](c3ccccc3)[C@H](c3ccccc3)OC(=O)[C@H]1[C@@H]2C(=O)NC[C@H](O)c1ccccc1 | -1.06
5 | COCC(=C=CC[C@@H](O)c1cccc(OCCO)c1)CCO | -0.447
6 | Cc1ccc(S[C@]2(C(=O)NC(C)C)CC(=O)N(C(C)C)[C@@H]2c2ccc(CO)cc2I)cc1 | -1.32
7 | O=C1O[C@H](c2ccccc2)[C@H](c2ccccc2)N2[C@H]1[C@@H](C(=O)N1CCCCCCC1)[C@]1(C(=O)Nc3ccc(C#CC4(O)CCCCCC4)cc31)[C@H]2c1ccc(O)cc1 | -0.515

Source: PubChem BioAssay
